A short description of test [1]: inhibitors of TNFa-induced NFkB p65 translocation, primary screen, imaging, HUVEC, MLSMR starter and 10KST1 sets (AID 438;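 active means inhibition above 20% together with a positive visual image hit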;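 further: compound added about 3h40 before a 20 min TNFalpha stimulation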;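 on inhibition: signal is the nuclear over cytoplasmic p65 intensity ratio per well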). As to conditions: HUVEC TNFa-induced p65 nuclear translocation; cell count: measured here: nuclei count (cytotoxicity indicator), at 2.08 µM; inhibition: at 2 µM, stronger effect = higher value, 0% TNFa-plus-vehicle, 100% no-TNFa wells.
Test [2] is described as follows: inhibitors of mutant huntingtin aggregation, primary screen, imaging, exon1htt(103Q)mCFP cells, high-content imaging (AID 483;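 active means visual image review flags a hit and inhibition of aggregation exceeds 20%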;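 further: compound exposure lasted 3 days before fixation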;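 on nuclei count: percent of the per-plate median nuclei count of sample wells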). The conditions noted are these: exon1htt(103Q)mCFP cell line, aggregate imaging, at 2 µM; inhibition of aggregation: stronger effect = higher value; nuclei count: measured here: cell count, toxicity.
The nature of test [3]: inhibitors of E-selectin induction by TNFa, primary screen, imaging, HUVEC, immunofluorescence, MLSMR starter and 10KST1 sets (AID 487;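 active means visually confirmed hit in the image check and inhibition above 20%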;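 on inhibition: signal is fraction of cell area covered by stained E-selectin grains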;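 on nuclei count: 100% = median nuclei count of all wells on the same plate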). As to conditions: HUVEC TNFalpha-induced E-selectin immunofluorescence imaging, at 2 µM; inhibition: stronger effect = higher value; nuclei count: measured here: cell number, toxicity.
Test [4] concerns the target Voltage-gated potassium channel subunit beta-2 (Rattus norvegicus) (UniProt P62483). Kind of test: KvBeta enzyme negative modulators, primary screen, biochemical, NADPH fluorescence (AID 622;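 active means fluorescence slope higher than the sample average by over 3 SD, cut at about -0.22 in these data, passing the limit was not always enough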;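 further: slope of raw intensity against log time taken from 70 to 1610 s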). As to conditions: recombinant KvBeta, 4-cyanobenzaldehyde reduction, at 10 µM, stronger effect = higher value.
For test [5] the target is unchanged. Kind of test: KvBeta positive modulators, primary screen, biochemical, NADPH fluorescence (AID 623;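 active means NADPH fluorescence slope more negative than the mean of all samples by about 3 SD, 99.7% confidence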;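 further: fluorescence intensity change per second fitted from 20 to 320 s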). As to conditions: Recombinant KvBeta, NADPH fluorescence decrease slope, 10 min; at 10 µM; stronger effect = lower value.
Test [6] has as its target Alpha-2C adrenergic receptor (Homo sapiens) (UniProt P18825). The test is described as follows: modulators of alpha2C/GIRK thallium flux, primary screen, cell-based, HEK293 alpha2C/GIRK1/2 (AID 624).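 Further: slope of fluorescence ratio to pre-addition baseline per second over 15 to 24 s.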 The conditions noted are these: thallium flux BTC fluorescence, at 10 µM, actives lie on both sides.
Test [7] in a line: inhibitors of Sendai virus-induced IRF3 signaling, primary screen, TLR/RLR signaling modifier project, cell-based, Sendai virus stimulus, luciferase, 10K MLSCN set (AID 602276;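 active means inhibition at or above 50% at 10 µM; inactive means inhibition below 50%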;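 further: firefly luciferase from ISG56 promoter only with Renilla not read in this screen; 0% = Sendai virus plus DMSO and 100% = medium plus DMSO without virus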). The conditions noted are these: HEK293 RL24 IRF3 luciferase reporter, at 10 µM, stronger effect = higher value. For orientation: Reporter assays use an easily measured gene product as a stand-in for the process of interest.

Test [8] is described as follows: inhibitors of poly I:C-induced TLR3 signaling, primary screen, cell-based, poly I:C stimulus, luciferase, 10K MLSCN set (AID 602277;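 active means inhibition of the reporter signal at or above 50%; inactive means inhibition below 50%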). The conditions noted are these: HEK293-TLR3 RL24 IRF3 luciferase reporter, at 10 µM, stronger effect = higher value.

Calls of active or inactive are those of the source.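 How the source made its calls, unless noted: active means fluorescence slope after compound addition differing from the mean of all screened samples at 99.7% confidence, in either direction; inactive means the rest.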

Alpha-2C adrenergic receptor (Homo sapiens), sequence (P18825 whole entry, looked up): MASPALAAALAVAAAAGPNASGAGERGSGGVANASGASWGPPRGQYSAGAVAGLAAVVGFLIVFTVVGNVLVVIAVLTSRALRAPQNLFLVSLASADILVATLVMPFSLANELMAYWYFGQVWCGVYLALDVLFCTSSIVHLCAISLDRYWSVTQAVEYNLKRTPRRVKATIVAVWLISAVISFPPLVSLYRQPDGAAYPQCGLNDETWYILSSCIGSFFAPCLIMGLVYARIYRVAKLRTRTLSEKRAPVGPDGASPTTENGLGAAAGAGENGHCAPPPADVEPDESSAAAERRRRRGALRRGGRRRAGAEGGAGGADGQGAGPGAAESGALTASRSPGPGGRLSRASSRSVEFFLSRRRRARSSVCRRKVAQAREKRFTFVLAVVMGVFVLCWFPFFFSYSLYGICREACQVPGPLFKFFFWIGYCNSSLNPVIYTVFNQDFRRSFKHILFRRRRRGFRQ
Voltage-gated potassium channel subunit beta-2 (Rattus norvegicus), sequence (P62483 whole entry, looked up): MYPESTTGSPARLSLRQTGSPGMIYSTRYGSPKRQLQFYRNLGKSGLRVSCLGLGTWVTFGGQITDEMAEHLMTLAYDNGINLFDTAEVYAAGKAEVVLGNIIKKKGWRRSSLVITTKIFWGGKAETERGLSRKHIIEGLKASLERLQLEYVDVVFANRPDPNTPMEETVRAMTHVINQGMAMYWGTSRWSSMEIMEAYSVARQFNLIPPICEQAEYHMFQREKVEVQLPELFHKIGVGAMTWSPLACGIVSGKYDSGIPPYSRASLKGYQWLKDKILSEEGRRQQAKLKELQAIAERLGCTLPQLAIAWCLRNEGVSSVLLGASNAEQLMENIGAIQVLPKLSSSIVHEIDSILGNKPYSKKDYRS

Take `CCC(C(=O)NC1CCCC1)N(Cc1ccco1)C(=O)Cn1nnc(-c2ccc(C)cc2)n1` (stereo not drawn): in test [1], the cell count stood at 478. Further, the inhibition is 1.7% (inactive) in test [1], -150% (inactive) in test [3], 10.8% (inactive) in test [7] and -7.83% (inactive) in test [8]. For the same compound, the inhibition of aggregation in test [2] is 10.6% (inactive). Further, the nuclei count came out at 114% in test [2] and 112% in test [3]. In test [4], the fluorescence slope was -0.617 (inactive). In test [5], the NADPH fluorescence slope was -1.6e-05 (inactive). Further, in test [6], the slope was 0.0026 (inactive).

For `CC(CN1CCCCC1)OC(=O)c1ccc2c(c1)OCO2` (stereo not drawn), the cell count in test [1] is 639. Besides, the inhibition in test [1] was 4.9% (inactive); in test [3], -45.9% (inactive); in test [7] it was 6.1% (inactive); in test [8] it was -0.512% (inactive). In addition, in test [2], the inhibition of aggregation is 27.4% (inactive). Moreover, the nuclei count was found to be 70.8% in test [2] and 103% in test [3]. The fluorescence slope in test [4] was -0.586 (inactive). Besides, in test [5], the NADPH fluorescence slope is -3.4e-05 (inactive). For the same compound, the slope in test [6] is 0.00425 (inactive).

As to `Cc1cc(C)n(CC(=O)NC2CCCCC2)n1`, in test [1], the cell count worked out at 406. Further, the inhibition in test [1] is -0.6% (inactive); in test [3], -225% (inactive); in test [7], 14.7% (inactive); in test [8], 18% (inactive). Further, the inhibition of aggregation in test [2] was -4.9% (inactive). The nuclei count in test [2] worked out at 105%; in test [3] it was 114%. For the same compound, in test [4], the fluorescence slope was -0.468 (inactive). Further, the NADPH fluorescence slope in test [5] is -1.5e-06 (inactive). Further, the slope in test [6] is 0.00622 (inactive).

Regarding `Cc1ccc(S(=O)(=O)NCCNC(=O)C2CCCNC2=O)cc1` (stereo not drawn), the cell count in test [1] was 440. The inhibition is -0.4% (inactive) in test [1], -14.7% (inactive) in test [3], 16.4% (inactive) in test [7] and 12.2% (inactive) in test [8]. Further, the inhibition of aggregation in test [2] is -9.8% (inactive). The nuclei count in test [2] was 97.5%; in test [3] it was 121%. Moreover, in test [4], the fluorescence slope was -0.584 (inactive). Moreover, in test [5], the NADPH fluorescence slope was -7e-05 (inactive). Further, the slope in test [6] was 0.00341 (inactive).

On to `COCCN(C(=O)CNC(=O)c1ccco1)C(C(=O)NC1CCCCC1)c1cccc(OC)c1` (stereo not drawn), for which, in test [1], the cell count came to 650. Also, the inhibition in test [1] was -9.5% (inactive); in test [3] it was 37% (inactive); in test [7] it was 5.23% (inactive); in test [8], 36.9% (inactive). Moreover, the inhibition of aggregation in test [2] was 15.9% (inactive). For the same compound, the nuclei count in test [2] was found to be 104%; in test [3] it was 101%. The fluorescence slope in test [4] was -0.444 (inactive). In test [5], the NADPH fluorescence slope was -2e-05 (inactive). The slope in test [6] was 0.00264 (inactive).

For `CC(C)c1nc(N2CCN(C(=O)c3ccco3)CC2)c2c3c(sc2n1)CCCC3`, the cell count in test [1] stood at 748. For the same compound, the inhibition was -9.7% (inactive) in test [1], -7.6% (inactive) in test [3], 15.9% (inactive) in test [7] and -5.95% (inactive) in test [8]. Moreover, in test [2], the inhibition of aggregation is -12.3% (inactive). The figures for the nuclei count in test [2] and in test [3] were 94.5% and 103%, respectively. In addition, in test [4], the fluorescence slope was -0.486 (inactive). Moreover, the NADPH fluorescence slope in test [5] is 5.1e-05 (inactive). Further, the slope in test [6] is 0.00628 (inactive).

With `COc1cc2c(C#N)c(N3CCN(c4ccccc4OC)CC3)nc(N)c2c(N)n1`, the cell count in test [1] was 660. Further, the inhibition is 0.7% (inactive) in test [1], -76.6% (inactive) in test [3], -0.302% (inactive) in test [7] and -36.5% (inactive) in test [8]. Further, in test [2], the inhibition of aggregation is -14.7% (inactive). The nuclei count in test [2] stood at 99.8%; in test [3] it was 109%. In addition, the fluorescence slope in test [4] is -0.178 (inactive). For the same compound, in test [5], the NADPH fluorescence slope is 1.8e-06 (inactive). Also, the slope in test [6] is 0.00562 (inactive).

For the compound `CCCOc1cccc(NC(=O)c2c(-c3ccccc3)noc2C)c1`, the cell count in test [1] amounted to 515. The inhibition is 2% (inactive) in test [1], -32% (inactive) in test [3], 12.6% (inactive) in test [7] and 18% (inactive) in test [8]. For the same compound, the inhibition of aggregation in test [2] is 7.5% (inactive). For the same compound, the nuclei count in test [2] was found to be 92.7%; in test [3], 116%. In addition, the fluorescence slope in test [4] was -0.534 (inactive). Moreover, the NADPH fluorescence slope in test [5] is 5.8e-06 (inactive). In addition, the slope in test [6] is 0.00598 (inactive).

Take `C=CCn1c(COc2ccc(CC)cc2)nnc1SC/C(O)=C(\C#N)c1nc2ccccc2[nH]1`: in test [1], the cell count is 705. In addition, the inhibition was -4.3% (inactive) in test [1], -10.1% (inactive) in test [3], 21.3% (inactive) in test [7] and 14.4% (inactive) in test [8]. Further, the inhibition of aggregation in test [2] was 3.6% (inactive). Besides, the nuclei count in test [2] was found to be 101%; in test [3], 108%. Also, the fluorescence slope in test [4] is -0.379 (inactive). Besides, in test [5], the NADPH fluorescence slope is 8.9e-06 (inactive). In test [6], the slope is 0.0031 (inactive).

Consider `Cc1sc2nc(SCC(=O)NCCO)n(C)c(=O)c2c1C`, for which the cell count in test [1] is 368. Besides, the inhibition in test [1] is 4.3% (inactive); in test [3], 4.8% (inactive); in test [7] it was 5.26% (inactive); in test [8], 26% (inactive). Further, the inhibition of aggregation in test [2] was 12.1% (inactive). In addition, the nuclei count worked out at 109% in test [2] and 112% in test [3]. For the same compound, in test [4], the fluorescence slope was -0.343 (inactive). Besides, the NADPH fluorescence slope in test [5] was -5.2e-05 (inactive). Further, the slope in test [6] was 0.00646 (inactive).

`CCCC1CCC(C(=O)Nn2cnc3ccccc3c2=O)CC1` (stereo not drawn): the cell count in test [1] was 271. Moreover, the inhibition in test [1] is 3.9% (inactive); in test [3] it was 33.8% (inactive); in test [7], 6.74% (inactive); in test [8], 21.4% (inactive). Also, in test [2], the inhibition of aggregation is 17.1% (inactive). Besides, the nuclei count was 86.9% in test [2] and 77.6% in test [3]. Moreover, the fluorescence slope in test [4] is -0.478 (inactive). Besides, in test [5], the NADPH fluorescence slope is 2.4e-05 (inactive). In test [6], the slope is 0.00566 (inactive).

Turning to `O=C(c1ccco1)N1CCN(S(=O)(=O)c2ccc(C3CCCCC3)cc2)CC1`, the cell count in test [1] was 400. Besides, the inhibition in test [1] is 7.2% (inactive); in test [3] it was -44.9% (inactive); in test [7], -0.0986% (inactive); in test [8], -28.6% (inactive). The inhibition of aggregation in test [2] was -1.8% (inactive). Besides, the nuclei count in test [2] came to 102%; in test [3], 109%. Further, the fluorescence slope in test [4] is -0.501 (inactive). The NADPH fluorescence slope in test [5] was -3.8e-05 (inactive). In test [6], the slope was 0.00443 (inactive).

Regarding `Cc1cc(N2CCN(C)CC2)nc(N2CCOCC2)n1`, in test [1], the cell count was determined as 692. In addition, the inhibition in test [1] was -9.4% (inactive); in test [3] it was -24.5% (inactive); in test [7] it was -2.65% (inactive); in test [8], 25.9% (inactive). Besides, the inhibition of aggregation in test [2] is -6.8% (inactive). Also, the values for the nuclei count in test [2] and in test [3] were 125% and 109%, respectively. Moreover, the fluorescence slope in test [4] was -0.425 (inactive). The NADPH fluorescence slope in test [5] is -4.1e-05 (inactive). Further, the slope in test [6] was 0.00311 (inactive).

The term inhibition denotes the change of the read-out against control, counted positive when it falls.

Source of the values: PubChem BioAssay.
